“And” between values parts separate entries of the source, which are not always exact repeats. Identical values can stand only once. Inconclusive results are not listed. Some structures have more than one record in an assay (separate samples or runs), and their calls can disagree. The source made the active and inactive calls. Unless noted, calls follow the shape of the full dose curve.
Assays:
[1] = qHTS Assay for Lipid Storage Modulators (AID 1519); conditions: Drosophila S3 cells, BODIPY lipid droplet/cell ratio, laser cytometry, cells loaded with oleic acid; as to activity change, negative = inhibition: % is scaled to controls: 0 for no effect and ±100 for the full control effect
Outline: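 Cells seeded at 5,000 per well were treated with compounds over a concentration series and loaded with oleic acid (400 uM, as added). Lipid droplet fluorescence (488 nm excitation, 500-530 nm channel) was read by laser-scanning cytometry and normalized to 20 uM Triacsin C.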

[2] = molecular target: Ubiquitin carboxyl-terminal hydrolase 1 (Homo sapiens) (UniProt O94782); assay: Inhibitors of USP1/UAF1: Pilot qHTS (AID 504865; active = well fitted curve in the direction sought with a large enough effect; an effect the other way counts as inactive or inconclusive;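 also: rhodamine fluorescence freed from ubiquitin-rhodamine substrate followed over time; top concentration of the series differs between compounds; % is scaled to controls: 0 for no effect and ±100 for the full control effect; nearly all actives have a fitted effect of over 35% in size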)
Outline: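 Deubiquitinase activity followed as kinetic rhodamine fluorescence release from 150 nM Ub-Rho. 1 nM USP1/UAF1 with compound, after 15 min room-temperature preincubation, in HEPES pH 7.8 buffer containing TCEP, EDTA, BSA and Tween-20.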

[3] = molecular target: DNA dC->dU-editing enzyme APOBEC-3G (Homo sapiens) (UniProt Q9HC16); assay: qHTS for inhibitors of Vif-A3G interactions: Validation (AID 588379; active = well fitted curve in the direction sought with a large enough effect; an effect the other way counts as inactive or inconclusive; also: 0% is about no effect)
Outline: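 Yellow fluorescence (Ex 488, Em 500-530) of Vif-coexpressing HeLa A3G-eYFP cells, scanned by Acumen cytometer, reports blocked A3G degradation. Cells plated at 700/well overnight at 37 deg C before compound addition, then a further overnight compound incubation at 37 deg C.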

[4] = qHTS for Inhibitors of the Functional Ribonucleoprotein Complex (vRNP) of Lassa (LASV) Arenavirus: LASV Primary Screen - GLuc reporter signal (AID 1347082; calls by dose curve; tested in HEK293 reporter line; also: % is scaled to controls: 0 for no effect and ±100 for the full control effect; nearly all actives have a fitted effect of over 60% in size)
[5] = qHTS for Inhibitors of the Functional Ribonucleoprotein Complex (vRNP) of Lassa (LASV) Arenavirus: Viability assay - alamar blue signal for LASV Primary Screen (AID 1347083; calls by dose curve; tested in HEK293 reporter line; also: % is scaled to controls: 0 for no effect and ±100 for the full control effect; nearly all actives have a fitted effect of over 80% in size)
[6] = qHTS for Inhibitors of the Functional Ribonucleoprotein Complex (vRNP) of Lymphocytic Choriomeningitis Arenaviruses (LCMV): Viability assay - alamar blue signal for LCMV Primary Screen (AID 1347085; calls by dose curve; tested in HEK293 reporter line; also: % is scaled to controls: 0 for no effect and ±100 for the full control effect; nearly all actives have a fitted effect of over 80% in size)
[7] = molecular target: Nucleoprotein (Lymphocytic choriomeningitis virus (strain Armstrong)) (UniProt P09992); assay: qHTS for Inhibitors of the Functional Ribonucleoprotein Complex (vRNP) of Lymphocytic Choriomeningitis Arenaviruses (LCMV): LCMV Primary Screen - GLuc reporter signal (AID 1347086); also: % is scaled to controls: 0 for no effect and ±100 for the full control effect; nearly all actives have a fitted effect of over 70% in size
[8] = AP1 Signaling Pathway (AID 357; active = well fitted curve in either direction with a large enough effect, not every such curve was filed as active;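 also: ME-180 reporter cells stimulated with EGF at its EC50 level; % is scaled to controls: 0 for no effect and ±100 for the full control effect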)
Outline: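 Titration-series screen for positive or negative modulators of EC50 EGF-induced signaling in ME-180 cells carrying an AP-1-driven beta-lactamase reporter. After 5 hours at 37 degrees Celsius, CCF4 460nm/530nm emission ratio gave %Activity; AC50 values derived.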

[9] = molecular target: Cytochrome P450 1A2 (Homo sapiens) (UniProt P05177); assay: p450-cyp1a2 (AID 410); also: potency is read from the fitted curve at half-maximal effect;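 as to activity change, negative = inhibition: -100% = full effect of reference inhibitor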
Outline: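 Read-out is luminescence from luciferin produced by CYP1A2 demethylation of Luciferin-ME (100uM, at Km). Detection reagent stopped the 60 min NADPH-dependent reaction; signals were normalized to 57 uM furafylline.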

[10] = NFAT Signaling Pathway (AID 444; active = well fitted curve in either direction with a large enough effect, not every such curve was filed as active;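 also: carbachol stimulus at about its EC50 of 1 µM final; % is scaled to controls: 0 for no effect and ±100 for the full control effect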); conditions: Jurkat NFAT-bla M1, carbachol, beta-lactamase ratio, 5 h; at 17.2 µM (top of the series)
Outline: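 Read-out: CCF4 FRET ratio (460 nm/530 nm) after 1 h RT dye loading, used for %activity and AC50 from titration series. Cells: Jurkat NFAT-β-lactamase/M1 line, treated with compound plus 1 uM carbachol for 5 h, 37 °C.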

[11] = molecular target: Glucocorticoid receptor (Homo sapiens) (UniProt P04150); assay: GR-GFP Redistribution (AID 450;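 active = compounds whose dose series gives a full or clear partial fitted curve of increased nuclear translocation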; also: potency is read from the fitted curve at half-maximal effect); conditions: U2OS GR-GFP nuclear translocation, laser cytometry, 2 h
[12] = molecular target: Cytochrome P450 2C19 (Homo sapiens) (UniProt P33261); assay: qHTS Assay for Inhibitors and Substrates of Cytochrome P450 2C19 (AID 899; active = well fitted curve in the direction sought with a large enough effect; an effect the other way counts as inactive or inconclusive; also: potency is read from the fitted curve at half-maximal effect; nearly all actives have a fitted effect of over 60% in size)
Outline: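 Reactions contain 5nM enzyme, 10uM Luciferin-H EGE (KM) and 50mM KPO4; compound preincubates 10 min at 37C, NADPH regeneration starts turnover for 60 min. Luminescence after detection reagent gives activity.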

[13] = qHTS profiling of the MIPE4 collection as inhibitors of Plasmodium falciparum (DD2) proliferation (AID 743345; call rule not given here); conditions: P. falciparum Dd2 in erythrocytes, SYBR Green DNA, 72 h; at 28.5 µM (top of the series) unless noted
Outline: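 Parasite DNA was quantified by SYBR Green I fluorescence (ex 485, em 535 nm) after overnight lysis in saponin/Triton buffer at room temperature. Cultures at 0.3% parasitemia and 2.5% hematocrit were first exposed to compound for 72 h at 37 C; signals were normalised to artemisinin (0.29 uM) and vehicle wells.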

[14] = Cytotoxicity counterscreen for inhibitors of SARS-CoV-2 cell entry (AID 1645845); also: nearly all actives have a fitted effect of over 50% in size
Outline: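 ATP-content luminescence (ATPLite 1step, 15 min RT) read after 48 h compound exposure of Expi293F cells stably expressing human ACE2; normalized to cells-only wells and media-only wells.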

[15] = Primary qHTS to identify inhibitors of SARS-CoV-2 cell entry (AID 1645846); conditions: activity change, negative = inhibition: at 57.1 µM (top of the series) unless noted; also: nearly all actives have a fitted effect of over 45% in size
Outline: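 Entry measured by luciferase signal 48 h after adding SARS-CoV-2-S pseudotyped MLV particles to HEK293-ACE2 cells preincubated 1 h with compounds. Normalisation: bald particles and spike particles.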

[16] = molecular target: Alpha-galactosidase (Coffea arabica) (UniProt Q42656); assay: Counterscreen for Glucocerebrosidase Inhibitors: qHTS Assay for Coffee Bean alpha-Galactosidase at pH 4.5 (AID 957; active = well fitted curve in the direction sought with a large enough effect; an effect the other way counts as inactive or inconclusive;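 also: plate controls were enzyme alone for no effect and no enzyme for full effect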)
Outline: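 Quantitative HTS of compounds (0.7 nM to 77 uM) against coffee bean alpha-galactosidase at pH 4.5, measuring 4-methylumbelliferone fluorescence released from 80 uM substrate.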

[17] = molecular target: Alpha-galactosidase (Coffea arabica) (UniProt Q42656); assay: Counterscreen for Glucocerebrosidase Inhibitors: qHTS Assay for Coffee Bean alpha-Galactosidase at pH 5.9 (AID 998; active = well fitted curve in the direction sought with a large enough effect; an effect the other way counts as inactive or inconclusive;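 also: plate controls were uninhibited enzyme for no effect and no-enzyme basal signal for full effect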)
Outline: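 Fluorogenic 4-MU substrate hydrolysis, 80 uM substrate and 2 nM coffee bean alpha-galactosidase, pH 5.9 citrate buffer, 20 min at room temperature, then NaOH/glycine stop. Titration 0.7 nM–77 uM, normalized to no-enzyme and enzyme controls, AC50 via Hill equation.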

[18] = Validation screen for inhibitors of Lassa infection (AID 463096); also: % is scaled to controls: 0 for no effect and ±100 for the full control effect
[19] = Inducers of the Endoplasmic Reticulum Stress Response (ERSR) in human glioma: Validation (AID 504836; active = well fitted curve in the direction sought with a large enough effect; an effect the other way counts as inactive or inconclusive; also: 0% is about no effect)
Outline: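 ERSR induction read as luciferase luminescence (Bright-Glo, 10 min at room temperature) in stably transfected human U87-MG glioma cells exposed to compounds for 16 h, using GRP78 as sensor.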

[20] = Confirmatory qHTS for VERO E6 Cytotoxicity Assay: Counterscreen for SARS-CoV-2 CPE Assay (AID 1508605); also: % is scaled to controls: 0 for no effect and ±100 for the full control effect; nearly all actives have a fitted effect of over 60% in size
[21] = measured here: cell count channel max response
[22] = measured here: lipid channel max response

Chain of Ubiquitin carboxyl-terminal hydrolase 1 (Homo sapiens) (O94782 whole entry, looked up): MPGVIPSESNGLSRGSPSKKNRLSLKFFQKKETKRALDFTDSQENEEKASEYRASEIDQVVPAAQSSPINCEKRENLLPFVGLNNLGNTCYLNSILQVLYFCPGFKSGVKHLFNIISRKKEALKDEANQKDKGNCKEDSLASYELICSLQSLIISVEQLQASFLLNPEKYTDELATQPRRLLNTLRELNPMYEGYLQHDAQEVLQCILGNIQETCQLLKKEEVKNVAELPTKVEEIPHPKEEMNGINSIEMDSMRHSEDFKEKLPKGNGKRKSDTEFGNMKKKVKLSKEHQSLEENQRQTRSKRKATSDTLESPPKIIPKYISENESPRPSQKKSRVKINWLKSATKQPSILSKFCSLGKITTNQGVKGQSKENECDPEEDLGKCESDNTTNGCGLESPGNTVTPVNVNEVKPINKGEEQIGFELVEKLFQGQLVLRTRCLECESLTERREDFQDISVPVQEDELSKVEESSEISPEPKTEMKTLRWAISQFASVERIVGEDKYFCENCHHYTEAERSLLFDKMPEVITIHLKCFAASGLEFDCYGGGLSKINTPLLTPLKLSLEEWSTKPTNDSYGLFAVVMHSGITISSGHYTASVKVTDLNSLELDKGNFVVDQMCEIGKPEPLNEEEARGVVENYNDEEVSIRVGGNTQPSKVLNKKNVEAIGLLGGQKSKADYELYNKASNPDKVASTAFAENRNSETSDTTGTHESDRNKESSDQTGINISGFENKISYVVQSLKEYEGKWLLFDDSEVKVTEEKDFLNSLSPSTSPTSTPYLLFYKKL
Chain of Nucleoprotein (Lymphocytic choriomeningitis virus (strain Armstrong)) (P09992 whole entry, looked up): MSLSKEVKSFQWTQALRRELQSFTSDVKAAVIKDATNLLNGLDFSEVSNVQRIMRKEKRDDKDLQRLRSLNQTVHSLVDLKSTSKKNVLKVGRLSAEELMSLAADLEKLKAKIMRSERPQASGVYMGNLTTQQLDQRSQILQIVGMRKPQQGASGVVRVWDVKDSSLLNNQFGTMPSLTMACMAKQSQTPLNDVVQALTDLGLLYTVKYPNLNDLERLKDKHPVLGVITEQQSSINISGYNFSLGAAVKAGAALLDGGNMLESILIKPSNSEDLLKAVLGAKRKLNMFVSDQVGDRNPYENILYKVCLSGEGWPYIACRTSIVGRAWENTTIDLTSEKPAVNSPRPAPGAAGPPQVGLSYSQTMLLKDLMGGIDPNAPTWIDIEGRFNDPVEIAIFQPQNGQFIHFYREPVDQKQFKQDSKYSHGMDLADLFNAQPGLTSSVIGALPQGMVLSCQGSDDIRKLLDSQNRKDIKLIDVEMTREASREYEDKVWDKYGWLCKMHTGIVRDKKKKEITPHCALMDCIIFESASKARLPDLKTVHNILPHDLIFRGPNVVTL
Chain of DNA dC->dU-editing enzyme APOBEC-3G (Homo sapiens) (Q9HC16 whole entry, looked up): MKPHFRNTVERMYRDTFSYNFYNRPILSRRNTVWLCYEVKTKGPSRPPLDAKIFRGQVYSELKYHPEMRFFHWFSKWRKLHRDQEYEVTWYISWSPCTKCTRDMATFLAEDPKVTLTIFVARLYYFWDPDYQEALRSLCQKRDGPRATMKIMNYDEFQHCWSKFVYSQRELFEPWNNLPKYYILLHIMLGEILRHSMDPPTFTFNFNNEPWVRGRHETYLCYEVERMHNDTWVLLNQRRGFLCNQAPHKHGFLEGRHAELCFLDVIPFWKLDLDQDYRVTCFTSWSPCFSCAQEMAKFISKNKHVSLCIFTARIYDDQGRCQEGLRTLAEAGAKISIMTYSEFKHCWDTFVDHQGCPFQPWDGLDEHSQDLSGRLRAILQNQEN
Chain of Alpha-galactosidase (Coffea arabica) (Q42656 whole entry, looked up): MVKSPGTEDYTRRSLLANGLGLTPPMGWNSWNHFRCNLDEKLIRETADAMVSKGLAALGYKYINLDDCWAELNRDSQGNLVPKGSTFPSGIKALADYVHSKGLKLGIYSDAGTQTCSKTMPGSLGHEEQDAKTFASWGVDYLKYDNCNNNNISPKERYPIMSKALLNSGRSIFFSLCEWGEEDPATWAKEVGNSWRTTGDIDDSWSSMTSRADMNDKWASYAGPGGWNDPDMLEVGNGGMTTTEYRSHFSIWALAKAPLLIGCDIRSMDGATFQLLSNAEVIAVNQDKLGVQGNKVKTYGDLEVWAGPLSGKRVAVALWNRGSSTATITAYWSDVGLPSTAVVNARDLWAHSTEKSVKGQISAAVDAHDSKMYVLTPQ
Chain of Glucocorticoid receptor (Homo sapiens) (P04150 whole entry, looked up): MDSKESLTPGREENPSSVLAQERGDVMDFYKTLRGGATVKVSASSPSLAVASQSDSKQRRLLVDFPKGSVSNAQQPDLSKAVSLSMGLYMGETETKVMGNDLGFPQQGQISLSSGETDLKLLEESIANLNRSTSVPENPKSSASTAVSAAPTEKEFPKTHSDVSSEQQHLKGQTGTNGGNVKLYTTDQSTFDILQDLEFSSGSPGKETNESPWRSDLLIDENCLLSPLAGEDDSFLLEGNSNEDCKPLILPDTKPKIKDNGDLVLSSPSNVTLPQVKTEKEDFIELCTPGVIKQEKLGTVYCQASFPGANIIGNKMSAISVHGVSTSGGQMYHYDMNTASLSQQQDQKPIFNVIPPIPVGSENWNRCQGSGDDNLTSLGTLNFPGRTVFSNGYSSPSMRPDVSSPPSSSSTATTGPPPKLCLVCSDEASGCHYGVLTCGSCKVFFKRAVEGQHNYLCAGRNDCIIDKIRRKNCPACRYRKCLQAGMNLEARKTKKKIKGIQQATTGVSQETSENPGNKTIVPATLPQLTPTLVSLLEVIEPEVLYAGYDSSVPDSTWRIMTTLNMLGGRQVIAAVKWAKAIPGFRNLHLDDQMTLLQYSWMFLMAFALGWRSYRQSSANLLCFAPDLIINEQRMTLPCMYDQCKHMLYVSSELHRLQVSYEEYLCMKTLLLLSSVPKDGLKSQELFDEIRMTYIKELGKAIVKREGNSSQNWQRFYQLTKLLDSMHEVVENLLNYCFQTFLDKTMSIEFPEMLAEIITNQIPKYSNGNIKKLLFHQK
Chain of Cytochrome P450 1A2 (Homo sapiens) (P05177 whole entry, looked up): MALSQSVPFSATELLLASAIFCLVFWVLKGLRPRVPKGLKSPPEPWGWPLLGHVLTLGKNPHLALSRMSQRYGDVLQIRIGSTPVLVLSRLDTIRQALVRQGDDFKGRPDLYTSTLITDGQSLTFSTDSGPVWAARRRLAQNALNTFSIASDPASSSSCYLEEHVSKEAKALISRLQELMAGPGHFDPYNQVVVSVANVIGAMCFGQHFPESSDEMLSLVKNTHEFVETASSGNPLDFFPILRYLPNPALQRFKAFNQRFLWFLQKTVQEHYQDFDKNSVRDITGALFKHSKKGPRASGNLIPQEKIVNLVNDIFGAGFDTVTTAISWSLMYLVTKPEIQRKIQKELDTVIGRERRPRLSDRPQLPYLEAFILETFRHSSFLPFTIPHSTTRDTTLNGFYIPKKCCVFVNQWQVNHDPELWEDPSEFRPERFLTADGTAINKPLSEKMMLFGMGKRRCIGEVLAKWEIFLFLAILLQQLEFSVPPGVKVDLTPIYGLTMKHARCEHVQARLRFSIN
Chain of Cytochrome P450 2C19 (Homo sapiens) (P33261 whole entry, looked up): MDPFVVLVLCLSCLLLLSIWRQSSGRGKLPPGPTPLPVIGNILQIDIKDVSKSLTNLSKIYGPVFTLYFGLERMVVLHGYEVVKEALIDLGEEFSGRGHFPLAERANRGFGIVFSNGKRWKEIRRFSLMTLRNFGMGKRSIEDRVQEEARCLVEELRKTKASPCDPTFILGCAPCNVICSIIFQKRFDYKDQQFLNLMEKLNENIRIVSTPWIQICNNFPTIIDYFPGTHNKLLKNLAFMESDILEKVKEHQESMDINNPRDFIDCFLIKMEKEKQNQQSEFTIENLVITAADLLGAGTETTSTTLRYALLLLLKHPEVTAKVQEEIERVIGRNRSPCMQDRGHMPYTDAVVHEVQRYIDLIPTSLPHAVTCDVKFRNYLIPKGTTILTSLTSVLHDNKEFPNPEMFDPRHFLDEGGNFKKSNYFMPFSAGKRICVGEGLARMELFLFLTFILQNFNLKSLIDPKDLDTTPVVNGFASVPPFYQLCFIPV

CCC1CN2CCC1CC2C(O)c1ccnc2ccccc12 (centres undefined)
-1.23%: max response [1, 21]
inactive: activity change, negative = inhibition ([1]; at 57.5 µM (top of the series)) -3.02% | Potency [2] | Potency [3] | Potency [4] | Potency [5] | Potency [6] | Potency [7]
-3.67%: max response [1, 22]

c1cncc([C@@H]2CCCCN2)c1
5.01 µM (active) and inactive: Potency [9]
active: Potency [12] 2 µM
inactive: outcome [8] | activity change, negative = inhibition [10] -6.22% | Potency [11] > 20.6 µM and > 46 µM | activity change, negative = inhibition ([1]; at 25.7 µM (top of the series)) -0.77% | activity change, negative = inhibition ([1]; at 57.5 µM (top of the series)) -0.69% | Potency [2] | Potency [3] | Potency [4] | Potency [5] | Potency [6] | Potency [7]
-8.76% and -13.6%: max response [1, 22]
-8.06% and -15.1%: max response [1, 21]

O=C1C[C@@H](c2ccc(O)cc2)Oc2cc(O)cc(O)c21
72.2%: parasite growth remaining, % of DMSO control (lower = more inhibition) [13]
inactive: activity change, negative = inhibition ([1]; at 25.7 µM (top of the series)) 0.577% | Potency [4] | Potency [5] | Potency [6] | Potency [7] | Potency [14] | Potency [15]
active: Potency [12] 7.94 µM
-14.1%: max response [1, 22]
-18.3%: max response [1, 21]

O=S(=O)(c1cccc2c(Cl)cccc12)N1CCCNCC1
inactive: outcome [16] | outcome [17] | Potency [18] | outcome [19] | Potency [4] | Potency [5] | Potency [6] | Potency [7] | Potency [20]

— PubChem BioAssay (NCATS)
